Measured values from PubChem BioAssay AID1540 (National Center for Advancing Translational Sciences (NCATS), 2009).
Values joined by “and” are separate entries in the source; they are usually repeats but may differ in a detail not shown here. Equal values may be shown once. Inconclusive results are not listed. Active and inactive are the calls of the source. Calls follow the shape of the dose curve; as a rule, active = well fitted activation curve with a large enough effect; inconclusive = small, poorly fitted or top-dose-only effect, or effect the other way; inactive = flat fitted curve, though single readings scatter.

Biological target: Pyruvate kinase PKM (Homo sapiens) (UniProt P14618)
Sequence (P14618 whole entry, looked up, canonical isoform): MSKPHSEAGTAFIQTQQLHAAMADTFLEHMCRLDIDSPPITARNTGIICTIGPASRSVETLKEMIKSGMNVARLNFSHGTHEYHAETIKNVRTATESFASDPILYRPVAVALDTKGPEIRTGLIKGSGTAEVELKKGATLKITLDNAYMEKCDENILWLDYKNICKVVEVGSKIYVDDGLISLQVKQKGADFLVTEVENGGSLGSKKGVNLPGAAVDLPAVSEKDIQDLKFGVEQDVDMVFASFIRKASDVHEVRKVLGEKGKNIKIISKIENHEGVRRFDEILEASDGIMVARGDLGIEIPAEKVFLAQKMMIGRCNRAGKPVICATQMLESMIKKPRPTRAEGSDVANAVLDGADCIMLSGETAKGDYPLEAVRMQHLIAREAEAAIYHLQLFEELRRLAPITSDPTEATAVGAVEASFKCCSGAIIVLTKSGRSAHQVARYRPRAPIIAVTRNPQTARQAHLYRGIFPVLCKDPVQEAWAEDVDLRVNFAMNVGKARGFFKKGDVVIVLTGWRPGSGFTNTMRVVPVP
Experiment: Secondary assay for Activators of Human Pyruvate Kinase M2 isoform
Settings: purified hPK-M2, LDH-coupled NADH fluorescence kinetic; series mostly up to 57.5 µM
Source text: Confirmatory assay NIH Chemical Genomics Center [NCGC] Matthew G. Vander Heiden, M.D., Ph.D. [Harvard Medical School, 77 Avenue Louis Pasteur, Boston, MA 02115] NCGC Assay Overview: Human pyruvate kinase muscle 2 (hPK-M2)enzyme was supplied as a highly purified (>95% pure) preparation from Harvard Medical School and a secondary assay was used to evaluate compounds. This assay couples the formation of pyruvate from hPK-M2 using lactate dehydrogenase (LDH) and NADH. The depletion of NADH is followed in a fluorescent-based kinetic assay that follows the formation of pyruvate to lactate, as catalyzed LDH (described by Hannaert et al., 2002)1 Pyruvate kinase substrates, PEP and ADP, were present in the assay at 0.1 mM and 4 mM respectively. In this kinetic assay initial rates were determined by following the fluorescence of NADH depletion.
NCGC Assay Protocol Summary: Three uL of substrate mix (final concentration, 50 mM Tris-Cl pH 8.0, 200 mM KCl, 15 mM MgCl2, 0.1 mM PEP, 4.0 mM ADP, and 0.2 mM NADH) was dispensed into black-solid 1536 well plates. 23 nL of compounds were delivered by a pin tool and 1 uL of enzyme mix (final concentrations, 10 nM hPK-M2 and 1 uM of LDH) was added. Plates were immediately placed in ViewLux (Perkin Elmer) and NADH fluorescence was determined at 30 second exposure intervals for between 3 and 6 minutes. Data were normalized to the uninhibited and EC100 activation using known activators such as fructose-bis-phosphate.

Compound	Potency
CN1CCOc2ccc(S(=O)(=O)N3CCN(S(=O)(=O)c4c(F)cccc4F)CC3)cc21	3.55 µM (active) and 708 nM (active)
Cc1nc2ccc(S(=O)(=O)N3CCN(S(=O)(=O)c4c(F)cccc4F)CC3)cc2s1	631 nM (active)
CC(=O)Nc1ccc(S(=O)(=O)N2CCN(S(=O)(=O)c3ccc4c(c3)OCCO4)CC2)cc1	919 nM (active)
O=S(=O)(c1ccc(F)cc1)N1CCN(S(=O)(=O)c2ccc3c(c2)OCCO3)CC1	199 nM (active)
Cc1cc2c(s1)c1cnn(Cc3ccc(C(F)(F)F)cc3)c(=O)c1n2C	2240 nM (active)
O=S(=O)(c1ccc2c(c1)OCCO2)N1CCN(S(=O)(=O)c2ccc(F)cc2F)CC1	501 nM (active)
COc1cc(F)c(S(=O)(=O)N2CCCN(S(=O)(=O)c3ccc4c(c3)OCCO4)CC2)c(F)c1	58 nM (active)
COCCCc1cc(F)c(S(=O)(=O)N2CCN(S(=O)(=O)c3ccc4c(c3)OCCO4)CC2)cc1F	3160 nM (active)
O=C(O)Cc1cc(F)c(S(=O)(=O)N2CCN(S(=O)(=O)c3ccc4c(c3)OCCO4)CC2)cc1F	14100 nM (active)
Cn1c2cc(C#N)sc2c2cnn(Cc3ccc(F)cc3)c(=O)c21	282 nM (active)
CCNc1cccc(S(=O)(=O)N2CCN(S(=O)(=O)c3ccc4c(c3)OCCO4)CC2)c1	inactive
Cc1ccc(C)c(OC2=NS(=O)(=O)c3ccccc32)c1	inactive
Cn1c2cc(C=O)sc2c2cnn(Cc3ccccc3F)c(=O)c21	282 nM (active)
COc1cccc(Cn2ncc3c4sc(S(C)=O)cc4n(C)c3c2=O)c1 (stereo not given)	146 nM (active)
Cn1c2ccsc2c2cnn(Cc3ccc(F)cc3)c(=O)c21	562 nM (active)
COc1cccc(Cn2ncc3c4sc(B(O)O)cc4n(C)c3c2=O)c1	17800 nM (active)
O=S(=O)(c1ccc2c(c1)OCCO2)N1CCN(S(=O)(=O)c2cc(F)c(Br)cc2F)CC1	708 nM (active)
Cc1cc2c(s1)c1cnn(Cc3ccc(C)c(F)c3F)c(=O)c1n2C	141 nM (active)
O=S(=O)(c1ccc2c(c1)OCCO2)N1CCN(S(=O)(=O)c2cccc[n+]2[O-])CC1	4470 nM (active)
CSc1cc2c(s1)c1cnn(Cc3cccc(O)c3)c(=O)c1n2C	65.1 nM (active)

Compound	Potency
Cc1ccc(Cn2ncc3c4sc(C)cc4n(C)c3c2=O)c(C)c1	1780 nM (active)
Cc1cc2c(s1)c1cnn(Cc3cccc(Cn4ncc5c6sc(C)cc6n(C)c5c4=O)c3F)c(=O)c1n2C	35500 nM (active)
Cn1c2cc(B(O)O)sc2c2cnn(Cc3c(F)cccc3Cl)c(=O)c21	6310 nM (active)
O=S(=O)(c1ccccc1)N1CCN(S(=O)(=O)c2ccc3c(c2)OCCO3)CC1	447 nM (active)
Cc1cc2c(s1)c1cnn(Cc3cccc(Cl)c3)c(=O)c1n2C	355 nM (active)
O=S(=O)(c1ccc(Cl)cc1)N1CCN(S(=O)(=O)c2ccc3c(c2)OCCO3)CC1	1120 nM (active)
Cn1c2ccsc2c2cnn(Cc3ccccc3F)c(=O)c21	2510 nM (active)
Cc1cc2c(s1)c1cnn(Cc3ccccc3)c(=O)c1n2C	199 nM (active)
COc1cc(F)c(S(=O)(=O)N2CCN(S(=O)(=O)c3ccc4c(c3)OCCO4)CC2)c(F)c1	562 nM (active)
O=C(N1CCc2ccc(S(=O)(=O)N3CCN(S(=O)(=O)c4ccc5c(c4)OCCO5)CC3)cc2C1)C(F)(F)F	1120 nM (active)
COc1cc(F)c(S(=O)(=O)N2CCCN(S(=O)(=O)c3ccc(NC(C)=O)cc3)CC2)c(F)c1	6510 nM (active)
CCOC(=O)CCc1cc(F)c(S(=O)(=O)N2CCN(S(=O)(=O)c3ccc4c(c3)OCCO4)CC2)cc1F	10000 nM (active)
CCCc1cc(F)c(S(=O)(=O)N2CCN(S(=O)(=O)c3ccc4c(c3)OCCO4)CC2)cc1F	8910 nM (active)
Cn1c2cc(Br)sc2c2cnn(Cc3c(F)cccc3Cl)c(=O)c21	794 nM (active)
Nc1cc(S(=O)(=O)N2CCN(S(=O)(=O)c3ccc4c(c3)OCCO4)CC2)ccn1	inactive
Cn1c2cc(S(C)(=O)=O)sc2c2cnn(Cc3ccccc3F)c(=O)c21	447 nM (active)
Cn1c2cc(S(C)=O)sc2c2cnn(Cc3ccccc3F)c(=O)c21 (stereo not given)	398 nM (active)
O=S(=O)(c1ccc2c(c1)OCCO2)N1CCN(S(=O)(=O)c2ccccc2F)CC1	316 nM (active)
COC(=O)c1cc2c(s1)c1cnn(Cc3ccccc3F)c(=O)c1n2C	355 nM (active)
Cc1cc2c(s1)c1cnn(Cc3ccc(Cl)cc3)c(=O)c1n2C	1120 nM (active)
